Screen size: about 5,500 compounds; about 2,000 (36%) were called active. Inconclusive results (about 18%) are left out. Rule as the data show it: active = normalized growth mostly below about 0.91 (no sharp cut-off); inconclusive = no clear call, values can overlap the other calls; inactive = mostly above about 0.92. The list shows a part of the results.
Test: chemical genetic growth profiling, strain panel (AID 1159580);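 also: tested at 20 µM; growth read once vehicle control cultures reached saturation at 30 °C; 1 = growth at the plate median or of vehicle wells; lower values mean less growth of the strain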
Conditions: growth OD

Measured: normalized growth

O=C(O)c1nc2cc(Cl)c(Cl)cc2[nH]c1=O
inactive: S. cerevisiae deletion strains, locus YJR075W, strain HOC1, active compounds read low 1.07 | S. cerevisiae deletion strains, locus YKL009W, strain mrt4, active compounds read low 0.949 | S. cerevisiae deletion strains, locus YKL068W, active compounds read low 0.981 | S. cerevisiae deletion strains, locus YKL085W, strain MDH1 (second series), active compounds read low 1.02 | S. cerevisiae deletion strains, locus YKL085W, strain MDH1, active compounds read low 1.02 | S. cerevisiae deletion strains, locus YKL160W, strain elf1, active compounds read low 0.996 | S. cerevisiae deletion strains, locus YKL190W, strain CNB1, active compounds read low 0.996 | S. cerevisiae deletion strains, locus YKR001C, strain vps1, active compounds read low 0.983 | S. cerevisiae deletion strains, locus YKR026C, strain gcn3, active compounds read low 1.02 | S. cerevisiae deletion strains, locus YKR091W, strain srl3, active compounds read low 1.01 | S. cerevisiae deletion strains, locus YLL001W, strain dnm1, active compounds read low 1.01 | S. cerevisiae deletion strains, locus YLL026W, active compounds read low 1.01 | S. cerevisiae deletion strains, locus YLL041C, strain sdh2, active compounds read low 1.01 | S. cerevisiae deletion strains, locus YLR027C, strain aat2, active compounds read low 1.01 | S. cerevisiae deletion strains, locus YLR039C, strain RIC1, active compounds read low 1.01 | S. cerevisiae deletion strains, locus YLR058C, strain SHM2, active compounds read low 1 | S. cerevisiae deletion strains, locus YLR102C, strain apc9, active compounds read low 0.987 | S. cerevisiae deletion strains, locus YLR113W, strain HOG1, active compounds read low 0.987 | S. cerevisiae deletion strains, locus YLR221C, strain rsa3, active compounds read low 1 | S. cerevisiae deletion strains, locus YLR258W, strain gsy2, active compounds read low 1.02 | S. cerevisiae deletion strains, locus YLR262C, strain YPT6 (second series), active compounds read low 1.02 | S. cerevisiae deletion strains, locus YLR262C, strain YPT6, active compounds read low 0.981 | S. cerevisiae deletion strains, locus YLR268W, strain sec22, active compounds read low 1 | S. cerevisiae deletion strains, locus YLR320W, strain mms22, active compounds read low 1.02 | S. cerevisiae deletion strains, locus YLR330W, strain CHS5, active compounds read low 0.994 | S. cerevisiae deletion strains, locus YLR342W, strain FKS1 (second series), active compounds read low 1.02 | S. cerevisiae deletion strains, locus YLR342W, strain FKS1, active compounds read low 1.03 | S. cerevisiae deletion strains, locus YLR357W, strain rsc2, active compounds read low 1.01 | S. cerevisiae deletion strains, locus YLR370C, strain arc18, active compounds read low 1.03 | S. cerevisiae deletion strains, locus YLR371W, strain rom2, active compounds read low 0.968 | S. cerevisiae deletion strains, locus YLR384C, strain iki3, active compounds read low 1 | S. cerevisiae deletion strains, locus YLR418C, strain cdc73, active compounds read low 1.05 | S. cerevisiae deletion strains, locus YML016C, strain PPZ1, active compounds read low 0.995 | S. cerevisiae deletion strains, locus YML032C, strain rad52, active compounds read low 0.977 | S. cerevisiae deletion strains, locus YML120C, strain ndi1, active compounds read low 1 | S. cerevisiae deletion strains, locus YML124C, strain tub3, active compounds read low 0.993 | S. cerevisiae deletion strains, locus YMR058W, strain fet3, active compounds read low 1.02 | S. cerevisiae deletion strains, locus YMR078C, strain ctf18, active compounds read low 0.99 | S. cerevisiae deletion strains, locus YMR125W, strain sto1, active compounds read low 1.02 | S. cerevisiae deletion strains, locus YMR129W, active compounds read low 1 | S. cerevisiae deletion strains, locus YMR205C, strain PFK2, active compounds read low 1.04 | S. cerevisiae deletion strains, locus YMR223W, strain ubp8, active compounds read low 0.996 | S. cerevisiae deletion strains, locus YMR231W, strain pep5, active compounds read low 1.02 | S. cerevisiae deletion strains, locus YMR263W, strain SAP30, active compounds read low 1.02 | S. cerevisiae deletion strains, locus YMR307W, strain GAS1, active compounds read low 1.04 | S. cerevisiae deletion strains, locus YNL067W, strain RPL9B, active compounds read low 0.948 | S. cerevisiae deletion strains, locus YNL071W, strain lat1, active compounds read low 1.01 | S. cerevisiae deletion strains, locus YNL128W, strain TEP1, active compounds read low 1.04 | S. cerevisiae deletion strains, locus YNL153C, strain GIM3, active compounds read low 1.03 | S. cerevisiae deletion strains, locus YNL183C, strain NPR1, active compounds read low 0.933 | S. cerevisiae deletion strains, locus YNL209W, strain ssb2, active compounds read low 1.01 | S. cerevisiae deletion strains, locus YNL233W, strain BNI4, active compounds read low 1.03 | S. cerevisiae deletion strains, locus YNL248C, strain rpa49, active compounds read low 0.984 | S. cerevisiae deletion strains, locus YNL250W, strain rad50, active compounds read low 0.988 | S. cerevisiae deletion strains, locus YNL271C, strain bni1, active compounds read low 0.991 | S. cerevisiae deletion strains, locus YNL298W, strain CLA4, active compounds read low 0.993 | S. cerevisiae deletion strains, locus YNL307C, strain MCK1, active compounds read low 1.01 | S. cerevisiae deletion strains, locus YNL322C, strain KRE1 (second series), active compounds read low 1.01 | S. cerevisiae deletion strains, locus YNL322C, strain KRE1, active compounds read low 0.998 | S. cerevisiae deletion strains, locus YNR049C, strain mso1, active compounds read low 1.01 | S. cerevisiae deletion strains, locus YNR052C, strain pop2, active compounds read low 0.982 | S. cerevisiae deletion strains, locus YOL006C, strain TOP1, active compounds read low 1.09 | S. cerevisiae deletion strains, locus YOL012C, strain htz1 0.84 | S. cerevisiae deletion strains, locus YOL147C, strain pex11, active compounds read low 0.998 | S. cerevisiae deletion strains, locus YOR001W, strain rrp6, active compounds read low 0.994 | S. cerevisiae deletion strains, locus YOR061W, strain CKA2, active compounds read low 1 | S. cerevisiae deletion strains, locus YOR069W, strain VPS5, active compounds read low 0.997 | S. cerevisiae deletion strains, locus YOR070C, strain gyp1, active compounds read low 1.01 | S. cerevisiae deletion strains, locus YOR080W, strain dia2, active compounds read low 1.02 | S. cerevisiae deletion strains, locus YOR083W, strain WHI5, active compounds read low 0.981 | S. cerevisiae deletion strains, locus YOR106W, strain vam3, active compounds read low 0.994 | S. cerevisiae deletion strains, locus YOR136W, strain idh2, active compounds read low 0.992 | S. cerevisiae deletion strains, locus YOR144C, strain elg1, active compounds read low 0.993 | S. cerevisiae deletion strains, locus YOR184W, strain ser1, active compounds read low 0.988 | S. cerevisiae deletion strains, locus YOR231W, strain MKK1, active compounds read low 1.01 | S. cerevisiae deletion strains, locus YOR265W, strain rbl2, active compounds read low 0.999 | S. cerevisiae deletion strains, locus YOR270C, strain vph1, active compounds read low 1.05 | S. cerevisiae deletion strains, locus YOR290C, strain snf2, active compounds read low 1 | S. cerevisiae deletion strains, locus YOR316C, strain cot1, active compounds read low 0.987 | S. cerevisiae deletion strains, locus YPL051W, strain arl3, active compounds read low 0.989 | S. cerevisiae deletion strains, locus YPL055C, strain LGE1, active compounds read low 0.981 | S. cerevisiae deletion strains, locus YPL078C, strain atp4, active compounds read low 1 | S. cerevisiae deletion strains, locus YPL106C, strain sse1, active compounds read low 1.02 | S. cerevisiae deletion strains, locus YPL240C, strain hsp82, active compounds read low 1 | S. cerevisiae deletion strains, locus YPL241C, strain CIN2, active compounds read low 0.992 | S. cerevisiae deletion strains, locus YPL256C, strain CLN2, active compounds read low 0.994 | S. cerevisiae deletion strains, locus YPR119W, strain clb2, active compounds read low 0.996 | S. cerevisiae deletion strains, locus YPR141C, strain kar3, active compounds read low 0.99 | S. cerevisiae deletion strains, locus YPR163C, strain tif3, active compounds read low 0.992 | S. cerevisiae deletion strains, locus YPR167C, strain met16, active compounds read low 0.996 | S. cerevisiae deletion strains, strain wtn01, active compounds read low 1.01 | S. cerevisiae strains, strain wild type, active compounds read low 1.01
